Targets with a hit are over-represented here; the source holds about 8,800 in all. About 0.5% of all pairs of compound and target were hits. Values without a mark were called inactive.
What was measured:
Test in all cases: log2 fold change, soluble protein after heating vs DMSO (PISA); higher = thermal stabilisation; K562 lysate, 10 uM; active = over 0.2 and 3.5 SD of the protein, either way, in both replicates (recomputed)
[1] = compound: C#Cc1cccc(Nc2ncnc3cc(OCCOC)c(OCCOC)cc23)c1 [erlotinib]
In short: (§1)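 To prepare the extract, K562 pellets were dounce-homogenised in PBS pH 7.4 with 1 mM MgCl2, giving crude material at 1 mg/mL protein. This was treated with 10 μM compound for 30 min, then heated in aliquots for 3 min over 48°C-58°C before pooling and addition of NP-40 to 0.5% at 4°C. Centrifugation at 21,000xg for 90 min left soluble protein in the supernatant, which TMTpro 16plex LC-MS/MS quantified with equalised channel sums. Results are log-two fold changes in thermal stability compared with solvent controls, from duplicates.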

[2] = compound: C/C(=N\NC(=O)C1=CC(=CC=C1)S(=O)(=O)N2CCOCC2)/C3=C(C=CC(=C3)Cl)O
In short: as §1

[3] = compound: C1=CC(=CC=C1C2=NC3=C(N2)C=C(C=C3)C(=O)N)OC4=CC=C(C=C4)Cl
In short: as §1

[4] = compound: C1=CC2=C(C=CC(=C2)/C=C\3/C(=O)NC(=NCC4=CC=CS4)S3)N=C1
In short: as §1

[5] = compound: C1=CC2=NC=CN=C2C=C1/C=C/3\C(=O)NC(=O)S3
In short: as §1

[6] = compound: C1=CC=C(C=C1)C2=NC(=C(N2)C3=CC=NC=C3)C4=CC(=C(C=C4)Cl)O
In short: as §1

[7] = compound: C1=CC=C2C(=C1)C3=NNC4=CC=CC(=C43)C2=O
In short: as §1

[8] = compound: C1CCN(C1)C(=O)NC2=CC=CC(=C2)NC3=NC=C(C(=N3)NCCC4=CN=CN4)Br
In short: as §1

[9] = compound: C1CN(CCC1(CC2=CC=C(C=C2)Cl)N)C3=NC=NC4=C3C=CN4
In short: as §1

[10] = compound: C1COCCN1CCN2C3=CC=CC=C3N=C2NC(=O)C4=CC(=CC=C4)[N+](=O)[O-] [IRAK-1-4 Inhibitor I]
In short: as §1

[11] = compound: C=CC(=O)N1CCC[C@@H](n2nc(-c3ccc(Oc4ccccc4)cc3)c3c(N)ncnc32)C1 [ibrutinib]
In short: as §1

[12] = compound: CC(=O)c1cnc2ccc(-c3cc(Cl)c(O)c(Cl)c3)nc2c1N[C@H]1CC[C@H](CN(C)C)CC1
In short: as §1

[13] = compound: CC(C)(C)Cn1c(N)nc2ccc(-c3[nH]c(C(C)(C)C)nc3-c3ccc(F)cc3)nc21 [ralimetinib]
In short: as §1

[14] = compound: CC(C)(O)CC(=O)NCCn1ccc2ncnc(Nc3ccc(Oc4cccc(C(F)(F)F)c4)c(Cl)c3)c21
In short: as §1

[15] = compound: CC(C)C1=C2N=C(C=C(N2N=C1)NCC3=CC=CC=C3)NCCCCCCN
In short: as §1

[16] = compound: CC1=C(C(CC(=O)N1)C2=CC=C(C=C2)C(F)(F)F)C(=O)NC3=C(C=C4C(=C3)C=NN4)F
In short: as §1

[17] = compound: CC1=C(C2=C(C=C1)C(=O)C3=CC=CC=C3N2CCCN)C
In short: as §1

[18] = compound: CC1=C(C=C(C=C1)NC(=O)C2=CC(=CC=C2)C(C)(C)C#N)NC3=CC4=C(C=C3)N=CN(C4=O)C
In short: as §1

[19] = compound: CC1=C(C=C(C=C1)NC(=O)C2=CC(=CC=C2)N(C)C)NC(=O)C3=CC=C(C=C3)O
In short: as §1

[20] = compound: CC1=CC=C(C=C1)SC2=C3C=C(SC3=CN=C2)C(=O)N
In short: as §1

Sequence of UniProt P00519 (P00519 whole entry, looked up): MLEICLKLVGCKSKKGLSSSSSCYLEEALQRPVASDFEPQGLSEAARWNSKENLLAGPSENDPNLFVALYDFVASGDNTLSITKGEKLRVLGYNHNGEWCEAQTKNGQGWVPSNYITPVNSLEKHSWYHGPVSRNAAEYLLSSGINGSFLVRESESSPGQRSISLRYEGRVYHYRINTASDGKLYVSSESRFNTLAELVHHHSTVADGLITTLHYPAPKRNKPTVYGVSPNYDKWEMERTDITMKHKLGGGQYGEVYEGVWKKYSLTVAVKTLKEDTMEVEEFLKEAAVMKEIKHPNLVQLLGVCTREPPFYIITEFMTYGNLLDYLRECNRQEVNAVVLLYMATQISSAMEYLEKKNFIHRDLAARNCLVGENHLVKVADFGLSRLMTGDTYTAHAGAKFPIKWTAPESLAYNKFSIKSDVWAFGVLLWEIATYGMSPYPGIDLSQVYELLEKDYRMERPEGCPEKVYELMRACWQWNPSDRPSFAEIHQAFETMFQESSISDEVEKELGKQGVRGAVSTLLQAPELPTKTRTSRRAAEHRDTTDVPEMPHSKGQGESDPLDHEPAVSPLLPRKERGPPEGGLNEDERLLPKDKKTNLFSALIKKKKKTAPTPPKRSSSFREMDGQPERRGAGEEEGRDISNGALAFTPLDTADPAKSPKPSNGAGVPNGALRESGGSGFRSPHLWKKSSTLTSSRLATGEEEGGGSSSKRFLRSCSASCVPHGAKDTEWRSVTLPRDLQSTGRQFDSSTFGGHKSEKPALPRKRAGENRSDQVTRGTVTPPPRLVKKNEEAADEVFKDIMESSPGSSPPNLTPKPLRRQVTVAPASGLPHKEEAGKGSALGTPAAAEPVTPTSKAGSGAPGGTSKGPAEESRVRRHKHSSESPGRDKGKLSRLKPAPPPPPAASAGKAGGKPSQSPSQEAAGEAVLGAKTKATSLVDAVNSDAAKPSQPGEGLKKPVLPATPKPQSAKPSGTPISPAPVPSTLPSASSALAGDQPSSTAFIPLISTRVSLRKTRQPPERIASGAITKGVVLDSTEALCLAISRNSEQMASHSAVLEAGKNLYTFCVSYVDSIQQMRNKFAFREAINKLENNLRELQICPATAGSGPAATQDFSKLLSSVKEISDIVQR
Sequence of UniProt P50995 (P50995 whole entry, looked up): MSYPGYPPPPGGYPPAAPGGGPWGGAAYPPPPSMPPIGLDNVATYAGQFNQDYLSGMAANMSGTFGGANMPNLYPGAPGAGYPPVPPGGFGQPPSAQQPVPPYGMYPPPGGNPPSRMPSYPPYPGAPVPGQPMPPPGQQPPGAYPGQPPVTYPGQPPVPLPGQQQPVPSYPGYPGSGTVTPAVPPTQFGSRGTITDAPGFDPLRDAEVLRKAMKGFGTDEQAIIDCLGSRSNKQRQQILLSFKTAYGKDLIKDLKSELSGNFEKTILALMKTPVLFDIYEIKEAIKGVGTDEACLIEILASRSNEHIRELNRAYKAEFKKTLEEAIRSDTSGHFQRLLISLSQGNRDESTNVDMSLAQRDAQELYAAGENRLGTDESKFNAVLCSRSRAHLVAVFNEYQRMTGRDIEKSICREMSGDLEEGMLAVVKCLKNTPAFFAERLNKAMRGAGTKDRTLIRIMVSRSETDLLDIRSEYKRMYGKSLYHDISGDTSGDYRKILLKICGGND
Sequence of UniProt P28288 (P28288 whole entry, looked up): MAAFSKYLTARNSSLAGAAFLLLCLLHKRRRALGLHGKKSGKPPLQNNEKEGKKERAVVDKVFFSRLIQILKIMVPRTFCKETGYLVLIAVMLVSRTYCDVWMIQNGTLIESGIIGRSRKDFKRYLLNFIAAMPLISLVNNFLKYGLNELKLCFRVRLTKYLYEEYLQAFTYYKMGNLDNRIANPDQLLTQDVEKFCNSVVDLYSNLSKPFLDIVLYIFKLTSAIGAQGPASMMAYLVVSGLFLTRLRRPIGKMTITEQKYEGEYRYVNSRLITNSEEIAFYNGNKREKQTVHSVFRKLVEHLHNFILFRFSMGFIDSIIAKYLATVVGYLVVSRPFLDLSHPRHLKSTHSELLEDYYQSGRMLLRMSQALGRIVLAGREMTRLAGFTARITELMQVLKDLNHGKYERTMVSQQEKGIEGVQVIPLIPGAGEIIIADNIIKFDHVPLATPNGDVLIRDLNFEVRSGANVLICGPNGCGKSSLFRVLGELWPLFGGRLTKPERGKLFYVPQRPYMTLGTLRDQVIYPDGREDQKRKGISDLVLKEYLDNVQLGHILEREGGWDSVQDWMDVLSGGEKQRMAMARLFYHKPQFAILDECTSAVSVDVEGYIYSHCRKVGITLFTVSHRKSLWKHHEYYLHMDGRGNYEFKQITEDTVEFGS
Sequence of UniProt Q5JTZ9 (Q5JTZ9 whole entry, looked up): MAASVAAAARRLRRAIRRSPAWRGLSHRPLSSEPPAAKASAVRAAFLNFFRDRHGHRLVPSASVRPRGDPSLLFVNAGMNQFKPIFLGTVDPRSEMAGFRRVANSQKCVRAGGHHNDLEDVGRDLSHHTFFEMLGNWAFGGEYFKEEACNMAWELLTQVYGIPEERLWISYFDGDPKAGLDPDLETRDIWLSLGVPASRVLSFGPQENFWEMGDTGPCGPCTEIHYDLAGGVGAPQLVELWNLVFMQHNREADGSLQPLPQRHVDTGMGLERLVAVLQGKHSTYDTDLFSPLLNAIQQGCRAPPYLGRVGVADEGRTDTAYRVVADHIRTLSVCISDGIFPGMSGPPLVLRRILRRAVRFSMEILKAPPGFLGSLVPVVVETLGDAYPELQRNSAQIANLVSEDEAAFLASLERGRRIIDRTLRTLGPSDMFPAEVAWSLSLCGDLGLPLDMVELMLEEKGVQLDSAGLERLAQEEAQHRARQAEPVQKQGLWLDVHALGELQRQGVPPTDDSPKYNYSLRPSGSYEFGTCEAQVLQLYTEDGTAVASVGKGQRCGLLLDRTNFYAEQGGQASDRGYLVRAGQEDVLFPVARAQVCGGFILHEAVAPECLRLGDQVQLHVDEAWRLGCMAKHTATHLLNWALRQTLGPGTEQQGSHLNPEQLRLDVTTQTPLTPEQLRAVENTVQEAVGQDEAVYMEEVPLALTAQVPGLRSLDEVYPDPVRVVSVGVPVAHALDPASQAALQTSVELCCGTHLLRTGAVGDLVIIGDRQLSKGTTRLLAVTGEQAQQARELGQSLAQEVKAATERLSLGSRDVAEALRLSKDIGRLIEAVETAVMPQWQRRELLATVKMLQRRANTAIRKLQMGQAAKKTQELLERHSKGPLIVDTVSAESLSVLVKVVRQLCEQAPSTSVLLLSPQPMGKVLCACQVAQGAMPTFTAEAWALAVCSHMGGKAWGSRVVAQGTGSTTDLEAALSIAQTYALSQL
Sequence of UniProt Q92974 (Q92974 whole entry, looked up): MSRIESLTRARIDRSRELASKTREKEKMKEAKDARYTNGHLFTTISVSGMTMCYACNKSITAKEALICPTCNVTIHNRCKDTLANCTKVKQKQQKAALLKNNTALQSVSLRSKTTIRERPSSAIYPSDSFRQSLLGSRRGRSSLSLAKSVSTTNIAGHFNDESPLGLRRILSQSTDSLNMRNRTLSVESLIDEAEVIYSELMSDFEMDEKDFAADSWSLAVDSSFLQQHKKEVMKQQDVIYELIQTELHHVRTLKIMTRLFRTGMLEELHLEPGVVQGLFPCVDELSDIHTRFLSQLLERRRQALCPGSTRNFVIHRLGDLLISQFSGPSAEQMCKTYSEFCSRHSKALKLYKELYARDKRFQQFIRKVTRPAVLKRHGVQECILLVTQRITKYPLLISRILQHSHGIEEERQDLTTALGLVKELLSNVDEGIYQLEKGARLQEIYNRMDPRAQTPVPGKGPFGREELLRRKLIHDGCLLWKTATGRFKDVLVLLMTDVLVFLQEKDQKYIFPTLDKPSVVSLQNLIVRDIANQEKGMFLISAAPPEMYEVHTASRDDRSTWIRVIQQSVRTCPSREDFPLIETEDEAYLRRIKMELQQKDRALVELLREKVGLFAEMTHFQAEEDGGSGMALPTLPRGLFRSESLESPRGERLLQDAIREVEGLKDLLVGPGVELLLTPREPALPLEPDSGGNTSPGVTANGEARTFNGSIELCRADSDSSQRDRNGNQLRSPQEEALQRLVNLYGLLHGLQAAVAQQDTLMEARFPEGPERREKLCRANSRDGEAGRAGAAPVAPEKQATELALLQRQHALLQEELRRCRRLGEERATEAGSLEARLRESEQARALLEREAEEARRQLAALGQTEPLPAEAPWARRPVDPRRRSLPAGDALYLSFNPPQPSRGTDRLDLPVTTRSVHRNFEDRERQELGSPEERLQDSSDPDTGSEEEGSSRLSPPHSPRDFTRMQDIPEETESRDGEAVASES
Sequence of UniProt P30837 (P30837 whole entry, looked up): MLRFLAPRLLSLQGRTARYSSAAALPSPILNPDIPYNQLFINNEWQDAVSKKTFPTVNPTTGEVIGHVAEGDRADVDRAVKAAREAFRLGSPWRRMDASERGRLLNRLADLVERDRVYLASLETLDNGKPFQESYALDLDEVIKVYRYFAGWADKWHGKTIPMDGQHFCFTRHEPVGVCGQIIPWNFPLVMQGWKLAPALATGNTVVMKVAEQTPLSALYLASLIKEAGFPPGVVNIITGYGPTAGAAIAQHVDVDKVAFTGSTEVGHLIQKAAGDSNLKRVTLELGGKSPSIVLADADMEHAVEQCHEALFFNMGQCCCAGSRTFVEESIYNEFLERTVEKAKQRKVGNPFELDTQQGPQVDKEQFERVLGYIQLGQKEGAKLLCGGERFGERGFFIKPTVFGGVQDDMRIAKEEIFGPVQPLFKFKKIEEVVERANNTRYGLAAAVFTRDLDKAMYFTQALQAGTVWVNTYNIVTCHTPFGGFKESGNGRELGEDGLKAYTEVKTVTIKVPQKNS
Sequence of UniProt Q5VST6 (Q5VST6 whole entry, looked up): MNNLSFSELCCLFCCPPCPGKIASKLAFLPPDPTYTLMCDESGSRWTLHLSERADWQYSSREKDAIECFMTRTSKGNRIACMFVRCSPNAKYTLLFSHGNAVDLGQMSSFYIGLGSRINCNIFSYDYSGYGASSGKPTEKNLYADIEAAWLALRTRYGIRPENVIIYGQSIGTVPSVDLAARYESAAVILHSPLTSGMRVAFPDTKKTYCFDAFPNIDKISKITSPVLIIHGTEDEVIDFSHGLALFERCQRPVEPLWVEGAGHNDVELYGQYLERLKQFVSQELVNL

Row | Target | log2 fold change [1] | log2 fold change [2] | log2 fold change [3] | log2 fold change [4] | log2 fold change [5] | log2 fold change [6] | log2 fold change [7] | log2 fold change [8] | log2 fold change [9] | log2 fold change [10] | log2 fold change [11] | log2 fold change [12] | log2 fold change [13] | log2 fold change [14] | log2 fold change [15] | log2 fold change [16] | log2 fold change [17] | log2 fold change [18] | log2 fold change [19] | log2 fold change [20]
1 | ANP32E (UniProt Q9BTT0) | 0.006 | -0.006 | 0.016 | -0.021 | 0.012 | -0.004 | -0.065 | -0.025 | 0.011 | 0.023 | 0.03 | -0.009 | -0.015 | 0.001 | 0.022 | -0.051 | -0.072 | 0.011 | -0.065 | 0.063
2 | ACAT1 (UniProt P24752) | 0.011 | 0.006 | -0.015 | 0.015 | 0.017 | -0.002 | -0.007 | -0.028 | 0.015 | 0.017 | 0.002 | 0.005 | 0.003 | 0.002 | -0.002 | 0.001 | 0.034 | -0.013 | -0.007 | 0.015
3 | ABCD3 (UniProt P28288) | -0.1 | 0.556 (active) | 0.217 | -0.051 | -0.055 | -0.075 | -0.031 | -0.084 | 0.044 | -0.003 | -0.035 | -0.083 | -0.067 | 0.064 | 0.185 | 0.01 | -0.096 | -0.028 | -0.073 | -0.031
4 | ARHGAP25 isoform 4 (UniProt P42331) | 0.029 | 0.045 | 0.026 | -0.031 | -0.031 | -0.002 | -0.029 | 0.007 | 0.034 | -0.006 | 0.016 | 0.036 | 0.026 | -0.003 | -0.026 | 0.064 | -0.014 | 0.117 | 0.059 | -0.006
5 | ACACA isoform 4 (UniProt Q13085) | 0.024 | 0.039 | -0.029 | -0.012 | 0.011 | 0.019 | -0.047 | 0.003 | 0.024 | 0.005 | 0.038 | 0.021 | 0.041 | 0.013 | 0.01 | -0.027 | -0.002 | 0.021 | 0.048 | 0.035
6 | AARS2 (UniProt Q5JTZ9) | 0.013 | -0.047 | -0.05 | 0.004 | -0.013 | 0.005 | -0.026 | -0.008 | 0.038 | -0.024 | 0 | -0.052 | 0.025 | -0.018 | 0.029 | 0.009 | 0.02 | -0.006 | 0.035 | -0.03
7 | ARAF (UniProt P10398) | -0.002 | -0.129 | -0.018 | 0.014 | -0.046 | 0.067 | 0.03 | 0.012 | -0.049 | -0.02 | 0.071 | -0.012 | 0.029 | -0.01 | 0.058 | -0.007 | 0.004 | 0.004 | 0.041 | 0.003
8 | ALDH5A1 isoform 2 (UniProt P51649) | -0.005 | 0.045 | 0.024 | -0.009 | 0.006 | 0.013 | -0.026 | -0.013 | -0.002 | -0.012 | 0.041 | 0.018 | -0.015 | 0.001 | -0.019 | -0.01 | 0.001 | 0.021 | -0.022 | 0.011
9 | AIMP1 isoform 2 (UniProt Q12904) | 0.044 | 0.013 | -0.028 | 0.001 | -0.03 | 0.021 | -0.025 | -0.02 | 0.02 | 0.01 | 0.009 | 0.012 | 0.026 | 0.018 | 0.022 | -0.026 | 0.005 | -0.014 | -0.006 | 0.006
10 | ABL1 isoform 2 (UniProt P00519) | 0.026 | -0.005 | -0.013 | 0.026 | -0.027 | 0.033 | -0.022 | -0.035 | 0.015 | -0.01 | 0.157 | 0.077 | 0.019 | 0.024 | -0.017 | -0.014 | -0.01 | 0.048 | 0.011 | -0.043
11 | ANXA11 (UniProt P50995) | 0.015 | 0.031 | 0.025 | -0.022 | 0.017 | -0.079 | -0.016 | 0.011 | 0.033 | 0.006 | -0.005 | -0.027 | -0.002 | 0.057 | 0.034 | -0.031 | 0.023 | -0.041 | 0.01 | 0
12 | ALDH1B1 (UniProt P30837) | -0.064 | 0.027 | -0.035 | -0.004 | 0.031 | 0.009 | 0.262 (active) | -0.025 | 0.048 | 0.038 | 0.008 | 0.086 | 0.019 | 0.02 | 0.056 | -0.024 | -0.005 | -0.018 | -0.014 | -0.018
13 | ARHGEF2 (UniProt Q92974) | -0.006 | -0.041 | -0.014 | -0.017 | 0.002 | 0.039 | -0.007 | -0.051 | -0.018 | -0.005 | 0.028 | -0.003 | 0.043 | 0.005 | 0.014 | 0.008 | -0.034 | 0.047 | 0.018 | 0.01
14 | ACADS (UniProt P16219) | -0.013 | 0.021 | -0.013 | 0.062 | -0.012 | 0.001 | -0.046 | 0.01 | 0.027 | 0.017 | -0.006 | 0.031 | 0.004 | -0.026 | -0.002 | -0.041 | -0.022 | 0.004 | -0.027 | 0.018
15 | ARMCX3 (UniProt Q9UH62) | 0.023 | -0.02 | -0.005 | 0.009 | 0.033 | -0.005 | -0.043 | -0.016 | 0.064 | 0.03 | -0.073 | -0.027 | 0.006 | 0.013 | -0.042 | -0.053 | -0.029 | 0.004 | 0.039 | 0
16 | ABHD17B (UniProt Q5VST6) | -0.08 | -0.047 | -0.011 | 0.044 | -0.043 | 0 | 0.021 | 0.064 | -0.111 | 0.014 | 0.067 | -0.031 | -0.053 | -0.037 | -0.036 | -0.076 | 0.001 | 0.013 | 0.127 | 0.018
